For one test, the target named is MPDU1. As to the kind of experiment: pooled miR-30 sensor sort-seq; sequence = guide strand. The conditions noted are these: shRNA.
TCCTCTGTAGTGCATGACCAGG came in with a sensor-assay potency score (higher = more potent) of -1.87.

Sequence TTCCACTAAAAGAAAACCCTGG had a sensor-assay potency score (higher = more potent) of 0.439.

ATGCTGTAGACCATGGTCCCAG returned a sensor-assay potency score (higher = more potent) of -1.15.

As for TTTCTAAGGATCTGGATCCATC, the sensor-assay potency score (higher = more potent) was -1.09.

TGAATGGAAGTGAAGATTCGGG returned a sensor-assay potency score (higher = more potent) of -0.586.

TTACACAGCTGGAAATTGCTGC gave a sensor-assay potency score (higher = more potent) of 0.224.

On to TTTCTCAGGTAAAAGAATCGGC, for which the sensor-assay potency score (higher = more potent) is 0.459.

In the case of TAATAGTACATGTACAGGGCTT, the sensor-assay potency score (higher = more potent) is -0.0728.

With TTGGTCGTAGCATTTCTCAGGT, the sensor-assay potency score (higher = more potent) was 0.125.

The sequence TAAAAGAATCGGCACGAGCAGC gave a sensor-assay potency score (higher = more potent) of -0.833.

TAGTGCATGACCAGGAAGCAGA returned a sensor-assay potency score (higher = more potent) of -0.943.

Sequence TTTCACAGTCTGTCCTCTGTAG had a sensor-assay potency score (higher = more potent) of 0.208.

In a further test the target is MPG. Described as above. As to conditions: shRNA.
For TGGTCGAAGAACTCCAACCCCA, the sensor-assay potency score (higher = more potent) was -1.62.

TCTGTCGACCACACTGACCCAG came in with a sensor-assay potency score (higher = more potent) of -0.682.

In the case of TAAATGATGTACACGTACAGGG, the sensor-assay potency score (higher = more potent) is -0.261.

TCGACCACACTGACCCAGGGGC returned a sensor-assay potency score (higher = more potent) of -0.746.

Sequence TAGCTGGTCGCTGCTTCTTTTG displayed a sensor-assay potency score (higher = more potent) of -2.15.

Regarding TACAGCTTCATCCTGTGCCAGG, the sensor-assay potency score (higher = more potent) was -1.03.

TCTAGCTGGTCGCTGCTTCTTT: the sensor-assay potency score (higher = more potent) is -0.646.

The sequence TGCTCTAGCTGGTCGCTGCTTC displayed a sensor-assay potency score (higher = more potent) of -0.856.

Take TTCTTTTGCCCCATCCGTCGGC: the sensor-assay potency score (higher = more potent) is -0.549.

The sequence TTCATGCAGAAGTACATGCCGT returned a sensor-assay potency score (higher = more potent) of -0.872.

AAGAACTCCAACCCCAGTCGGG: the sensor-assay potency score (higher = more potent) is -0.896.

Values taken from the OligoGym collection.
Note: reference of the scale not given here.
